Assay outcomes as filed in PubChem BioAssay.
The entries come from a sample that favours hits as a whole.
miR-122 inh – activators of miR-122 sensor in Huh7 cells; Huh7 psiCHECK-miR122 Renilla luciferase sensor, 48 h; activation, % at 12.5 µM; hit rate 0.14% among 340,000;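 active = mean activation of 30% or more, with every replicate also reaching 30%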;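 also: 0% = median of neutral control wells and 100% = median of positive control wells; higher luciferase signal means stronger suppression of miR-122 activity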
The depositor's hits bear a star.

SMILES	miR-122 inh
CCCNC(=O)N(C)C[C@@H]1Oc2cc(C#CCOC)ccc2S(=O)(=O)N([C@@H](C)CO)C[C@H]1C	-19
C/C=C/c1ccc2c(c1)O[C@@H](CN(C)Cc1ccccc1F)[C@H](C)CN([C@@H](C)CO)S2(=O)=O	1
C[C@H](NC(=O)C[C@@H]1CC[C@H]2[C@H](COc3ccc(NS(=O)(=O)c4ccc(Cl)cc4)cc3C(=O)N2C)O1)c1ccccc1	37*
C[C@@H]1CN([C@@H](C)CO)C(=O)c2cc(-c3cccc(C#N)c3)cnc2O[C@@H]1CN(C)Cc1ccccc1	3
Cc1ccc(-c2cnc3c(c2)C(=O)N([C@@H](C)CO)C[C@@H](C)[C@@H](CN(C)C(=O)c2ccncc2)O3)cc1	7
CNc1nc(NCCOc2ccccc2)c2sccc2n1	37*
C[C@H]1CN([C@@H](C)CO)S(=O)(=O)c2ccc(-c3cncnc3)cc2O[C@H]1CN(C)Cc1ccccc1	-5
C[C@H]1CN([C@@H](C)CO)S(=O)(=O)c2ccc(C#Cc3ccccc3)cc2O[C@@H]1CN(C)S(=O)(=O)c1ccccc1F	-33
C[C@H]1CN([C@@H](C)CO)C(=O)c2cc(C#CC3(O)CCCC3)cnc2O[C@@H]1CN(C)S(C)(=O)=O	2
CN(C)CC(=O)N1CCCCN2[C@@H](CO)[C@@H](c3ccc(/C=C/c4ccccc4)cc3)[C@@H]2C1	32*
C[C@H](CO)N1C[C@H](C)[C@H](CN(C)C(=O)Nc2ccc3c(c2)OCO3)Oc2ncc(-c3ccccc3)cc2C1=O	1
CCOC(=O)c1ccc(-n2ccnc2)c(NC(=O)c2cccc(Br)c2)c1	-128
COc1cccc(C2NC(=S)NC(C)=C2C(=O)c2ccccc2)c1OC (configuration not stated)	-147
CC(=O)N(C)C[C@@H]1Oc2cc(C#CC3CCCCC3)ccc2S(=O)(=O)N([C@@H](C)CO)C[C@@H]1C	3
C[C@H]1CN([C@@H](C)CO)C(=O)c2cc(C#Cc3cccc(F)c3)cnc2O[C@H]1CN(C)C(=O)C1CC1	7
COCC(=O)N(C)C[C@H]1Oc2cc(C#CC3CC3)ccc2S(=O)(=O)N([C@@H](C)CO)C[C@H]1C	5
C/C=C/c1cnc2c(c1)C(=O)N([C@H](C)CO)C[C@@H](C)[C@H](CN(C)C(=O)Cc1cccnc1)O2	-2
COCC(=O)Nc1ccc2c(c1)C(=O)N(C)C[C@@H](OC)[C@H](C)CN(C(=O)COC)[C@H](C)CO2	-2
CO[C@H]1CN(C)C(=O)c2cc(NC(=O)Cc3ccccc3)ccc2OC[C@H](C)N(C)C[C@@H]1C	-2
CCC(=O)N(C)C[C@H]1Oc2cc(C#Cc3ccccc3)ccc2S(=O)(=O)N([C@H](C)CO)C[C@H]1C	56*
CN1C(=O)c2cc(NC(=O)Cc3cccs3)ccc2OC[C@@H]2O[C@H](CC(=O)NCc3ccc(-c4ccccc4)cc3)CC[C@@H]21	-188
CNC[C@H]1Oc2cc(C#CC3CCCCC3)ccc2S(=O)(=O)N([C@H](C)CO)C[C@@H]1C	42*
COc1cccc(NS(=O)(=O)c2cc(C)sc2C)c1	-121
C[C@H]1CN([C@@H](C)CO)C(=O)c2cc(/C=C/c3ccccc3)cnc2O[C@@H]1CN(C)C(=O)C1CCC1	5
COc1ccc(-c2ccc(C#N)c(OC(=O)c3c(Cl)cccc3Cl)n2)cc1	32*
SMILES	miR-122 inh
COCC(=O)N(C)C[C@@H]1Oc2cc(Br)ccc2S(=O)(=O)N([C@@H](C)CO)C[C@@H]1C	-25
C[C@H]1CN([C@@H](C)CO)S(=O)(=O)c2ccc(C#Cc3ccccc3)cc2O[C@H]1CN(C)C(=O)Nc1ccc2c(c1)OCO2	-3
C/C=C/c1ccc2c(c1)O[C@H](CN(C)C(=O)c1cccnc1)[C@@H](C)CN([C@H](C)CO)S2(=O)=O	-5
C[C@H](O)C#Cc1ccc2c(c1)O[C@H](CN(C)CC1CCOCC1)[C@@H](C)CN([C@@H](C)CO)S2(=O)=O	-3
C/C=C/c1cnc2c(c1)C(=O)N([C@@H](C)CO)C[C@@H](C)[C@@H](CN(C)CC1CCOCC1)O2	0
C[C@H](CO)N1C[C@H](C)[C@H](CN(C)Cc2ccccn2)Oc2cc(-c3ccncc3)ccc2S1(=O)=O	6
C[C@@H]1CN([C@@H](C)CO)C(=O)Cc2cc(NC(=O)c3ccncc3)ccc2O[C@H]1CN(C)Cc1ccc(-c2ccccc2)cc1	32*
C[C@@H]1CN([C@H](C)CO)S(=O)(=O)c2ccc(-c3cncnc3)cc2O[C@@H]1CN(C)C(=O)Cc1ccncc1	5
CCCNC(=O)NC[C@@H]1[C@@H](c2ccc(C3=CCCC3)cc2)[C@H](CO)N1C(=O)CC	-343
C[C@H](CO)N1C[C@H](C)[C@H](CN(C)C(=O)C2CC2)Oc2cc(C#Cc3cccnc3)ccc2S1(=O)=O	-2
C[C@@H]1CN([C@H](C)CO)C(=O)c2cc(-c3cccc(C#N)c3)cnc2O[C@H]1CN(C)Cc1ccccc1	-3
C[C@@H]1CN([C@@H](C)CO)C(=O)c2cc(-c3ccccc3F)cnc2O[C@H]1CN(C)Cc1ccccc1F	-42
COCC(=O)N(C)C[C@H]1Oc2cc(-c3ccccc3F)ccc2S(=O)(=O)N([C@@H](C)CO)C[C@H]1C	55*
C[C@@H]1CN([C@H](C)CO)S(=O)(=O)c2ccc(C3=CCCC3)cc2O[C@@H]1CN(C)C(=O)Cc1ccncc1	33*
COc1cccc(-c2cnc3c(c2)C(=O)N([C@H](C)CO)C[C@H](C)[C@@H](CN(C)C(=O)Nc2ccccc2F)O3)c1	7
C[C@@H]1CN([C@H](C)CO)C(=O)c2cc(-c3ccc(F)cc3)cnc2O[C@@H]1CN(C)C(=O)c1ccccn1	-2
CCC(=O)N(C)C[C@@H]1Oc2ncc(C#Cc3cccnc3)cc2C(=O)N([C@H](C)CO)C[C@@H]1C	-4
O=c1c2ccccc2nc(/C=C/c2ccc([N+](=O)[O-])o2)n1CCCO	80*
CC(=O)N(C)C[C@@H]1[C@@H](c2ccc(-c3cccnc3)cc2)[C@H](CO)N1C(=O)C1CC1	-258
C[C@H]1CN([C@@H](C)CO)S(=O)(=O)c2ccc(C#Cc3cccnc3)cc2O[C@H]1CN(C)CC1CCOCC1	-4
COc1ccc(NC(=O)N(C)C[C@@H]2Oc3ncc(C4=CCCC4)cc3C(=O)N([C@@H](C)CO)C[C@H]2C)cc1	2
C[C@@H]1CN([C@@H](C)CO)S(=O)(=O)c2ccc(-c3ccccc3F)cc2O[C@@H]1CN(C)Cc1cccnc1	49*
COc1ccc(C#Cc2ccc3c(c2)O[C@@H](CN(C)C)[C@H](C)CN([C@@H](C)CO)S3(=O)=O)cc1	6
CCCC#Cc1ccc2c(c1)O[C@H](CN(C)C(=O)CC)[C@H](C)CN([C@@H](C)CO)S2(=O)=O	-1
COc1ccc(C#Cc2ccc3c(c2)O[C@@H](CN(C)C(=O)NC2CCCCC2)[C@@H](C)CN([C@H](C)CO)S3(=O)=O)cc1	-8
SMILES	miR-122 inh
COc1ccc(-c2ccc3c(c2)O[C@@H](CN(C)C(=O)c2ccccc2F)[C@H](C)CN([C@H](C)CO)S3(=O)=O)cc1	-11
C[C@@H]1CN([C@@H](C)CO)S(=O)(=O)c2ccc(-c3cncnc3)cc2O[C@H]1CN(C)C(=O)Cc1cccnc1	-1
COc1cc2c(cc1OC)C(c1ccc(-c3ccc(Cl)c(Cl)c3)o1)=NCC2	44*
COc1ccccc1-c1ccc2c(c1)O[C@H](CN(C)C(C)=O)[C@@H](C)CN([C@H](C)CO)S2(=O)=O	4
CCCNC(=O)N(C)C[C@@H]1Oc2cc(Br)ccc2S(=O)(=O)N([C@H](C)CO)C[C@@H]1C	6
CCCNC(=O)N(C)C[C@H]1Oc2cc(C#Cc3ccccn3)ccc2S(=O)(=O)N([C@H](C)CO)C[C@H]1C	7
C[C@H]1CN([C@@H](C)CO)S(=O)(=O)c2ccc(-c3ccc(F)cc3)cc2O[C@@H]1CN(C)C(=O)C1CCOCC1	-19
COc1cccc(-c2ccc3c(c2)O[C@H](CN(C)Cc2cccnc2)[C@H](C)CN([C@H](C)CO)S3(=O)=O)c1	1
